# Assay outcomes (PubChem BioAssay)
# The list is not random: actives were taken first. Their share in the collection is about 3%.
# ALOX12 inhib: blocks human 12-lipoxygenase activity | AID 1452 | purified 12-hLO, xylenol orange hydroperoxide absorbance | Potency, µM (top dose mostly 57.1 µM), for the others: at the highest dose activity change, negative = inhibition, hits mostly inhibitors | 150,000 tested, 0.12% active | P18054; note: potency is the fitted concentration of half-maximal effect; nearly all actives have a fitted effect of over 55% in size
#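 Hydroperoxide formation by human 12-lipoxygenase from 40 uM arachidonic acid was followed colorimetrically via ferric-xylenol orange complex, using the 573/405 nm absorbance ratio. Enzyme concentration was 150 nM, with 30 min reaction at room temperature.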
# IMPase cell inh: membrane-permeable compound that blocks inositol monophosphatase; 120,000 tested, under 10 active; inhibition (IP1 accumulation), % at 46.1 µM; CHO-M1 cells, IP1 accumulation, HTRF TR-FRET ratio; AID 901; active = well fitted curve in the direction sought with a large enough effect in the signal ratio, not every such curve was filed as active; inconclusive = small, poorly fitted or top-dose-only effect, or a change in a side signal; inactive = no such curve, though single readings can be large or run the other way; the % refers to the signal ratio;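 note: cells stimulated with carbachol in lithium chloride buffer; plate controls were DMSO basal wells for no effect and reference inhibitor wells for full effect; higher means more IMPase inhibition seen as more IP1 and lower FRET ratio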
# Target sequence (P97697 whole entry, looked up): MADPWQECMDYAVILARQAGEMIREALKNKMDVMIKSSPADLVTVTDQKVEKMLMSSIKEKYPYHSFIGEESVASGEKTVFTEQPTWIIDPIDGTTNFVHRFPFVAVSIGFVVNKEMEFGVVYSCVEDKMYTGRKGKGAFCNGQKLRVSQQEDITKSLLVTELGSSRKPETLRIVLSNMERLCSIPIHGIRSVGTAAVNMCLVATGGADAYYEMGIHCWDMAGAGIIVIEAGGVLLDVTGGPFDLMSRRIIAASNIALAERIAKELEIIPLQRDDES
#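 Measured: the HTRF emission ratio (665/620 nm) plus the 620 nm donor channel, each fitted to the Hill equation to give AC50. Cells were CHO-M1 given compounds up to 46 uM and a 30 min carbachol stimulation at 37C.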
# PNC assembly inh: blocks assembly of the perinucleolar compartment | 140,000 tested, 3.1% active | PC3M PTB-GFP, PNC prevalence imaging, 16 h; active compounds read low | activity change (PNC), negative = inhibition, % at 10 µM | AID 2417;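 active = readout at or below -70, meaning at least 70% loss of cells showing the perinucleolar compartment, a nuclear body marking cancer cells; inconclusive = readout between -30 and a set limit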;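 note: plate controls were DMSO wells for no effect and camptothecin positive control wells for full effect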
#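 PC3M cells stably expressing PTB-GFP, 750–1000 cells/well, treated 16 h at 37 °C with compound (23 nl of library stock), in duplicate. After paraformaldehyde fixation and Hoechst stain, imaged at 20x; PNC prevalence scored by image analysis.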
# ALOX15B inhib: 15-hLO-2 (ALOX15B) enzyme inhibition | O15296 | purified 15hLO-2, xylenol orange hydroperoxide absorbance | Potency, µM (doses to about 57.1 µM), for inactives: at the top dose activity change, negative = inhibition, most hits filed as inhibitors | 110,000 tested, 0.56% active | AID 881; note: potency is the fitted concentration of half-maximal effect; nearly all actives have a fitted effect of over 60% in size
#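 Enzyme 50 nM, AA 45 uM, 25 mM Hepes pH 7.5 + 0.01% Triton X-100; cpd preinc 15 min RT, rxn 90 min RT; stop/detect with 200 uM XO + 300 uM Fe(II) in 50 mM H2SO4, 30 min; A573/A405.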
# * hit, by the source's call; ? = inconclusive; · = no result shown; [ ] = another dose, or the depositor's remark. Unless noted, calls come from the whole dose curve; as a rule, active = well fitted curve in the direction sought with a large enough effect; inconclusive = small, poorly fitted or top-dose-only effect, or another doubt; inactive = no such curve, though single readings can be large; an effect the other way counts as inactive or inconclusive. Unless noted, % is set by controls: 0 for no effect and ±100 for the full control effect.
SMILES,ALOX12 inhib,IMPase cell inh,PNC assembly inh,ALOX15B inhib
CCOc1nc(NCCO)nc(NCCC2=CCCCC2)n1,3%,-8,-100*,·
COc1ccc(C2=NOC(C(=O)NCc3ccc(F)cc3)C2)cc1OC (configuration not stated),-4%,1,-96*,2%
COc1ccc(-n2c(-c3ccc(Br)cc3)c[n+]3c2CCc2ccccc2-3)cc1,-3%,·,-134*,·
N#Cc1c(-c2ccc(Br)cc2)cc(-c2cccnc2)nc1N,-2%,·,-11,·
CSC(=S)N(C)C1CCS(=O)(=O)C1 (configuration not stated),-4%,1,?,·
O=C(NCC1CCCO1)c1ccc(S(=O)(=O)N2CCC(c3nc4ccc(Cl)cc4[nH]3)CC2)cc1 (configuration not stated),-1%,4,-100*,·
CCC/C(O)=C1\C(=O)CC(C)(C)CC1=Nc1ccc(OC)cc1OC,-7%,-4,-139*,-9%
COC(=O)c1ccc(-c2nn(C)c(=O)c3ccccc23)cc1,0%,-8,-108*,-6%
Cc1ccc(OCC(=O)c2cc(C)n(C)c2C)c([N+](=O)[O-])n1,-3%,·,-121*,·
CO[C@]1(NC(=O)[C@H](C(=O)O)c2ccc(O)cc2)C(=O)N2C(C(=O)O)=C(CSc3nnnn3C)CO[C@H]21,-3%[25.6 µM],3[20.6 µM],·,27%[25.6 µM]
CC(=O)Oc1cccc(N2C(=O)c3ccccc3C2=O)c1,-1%,·,-85*,·
Cc1c(C(=O)OCCOC(C)C)[nH]c2c1C(=O)CC(c1ccco1)C2 (configuration not stated),-3%,12,-91*,·
CCn1c(SCC(=O)Nc2ccc(C(=O)OC)cc2)nnc1-c1cccs1,-4%,2,?,0%[2.29 µM]
Cc1ccc2nc(SCC(=O)Nc3ccccc3N3CCOCC3)c(C#N)cc2c1,2%,-6,-111*,·
COC(=O)c1ccccc1S(=O)(=O)N(Cc1cc2ccc(OC)cc2[nH]c1=O)CC1CCCO1 (configuration not stated),-10%,-1,-98*,2%
CCN(c1cccc(C)c1)S(=O)(=O)c1ccc2c(c1)CCN2C(C)=O,-5%,9,29,-1%
COC(=O)N1CC(=O)N(OC)C1c1ccc(Cl)cc1Cl (configuration not stated),0%,-6,46,6%
CCN(CC(=O)NC1CCCCCC1)S(=O)(=O)c1ccccc1,-4%,-2,-80*,0%
Cc1ccc(S(=O)(=O)NC2CCCCC2)cc1,0%,·,·,-1%
CCCN1C(=O)c2cc(C(=O)NCc3cccs3)ccc2C1O (configuration not stated),2%,-1,-13,-3%
O=C(CSCCO)Nc1ccc(C2CCCCC2)cc1,-10%,-9,-127*,-4%
Cc1ccc(C(=O)COC(=O)c2cccc(NC(=O)c3ccc(Cl)cc3Cl)c2)cc1,·,3,·,·
c1ccc2nc3c(nc2c1)sc1nc2ccccc2n13,1%,0,-14,-4%
COc1ccccc1N1CCN(CC(=O)c2ccc3ccn(C(C)=O)c3c2)CC1,-6%,5,-11,-3%
COc1ccc2[nH]cc(CCNc3nc(-c4cccc(C#N)c4)nc4ccccc34)c2c1,·,·,·,20%
SMILES,ALOX12 inhib,IMPase cell inh,PNC assembly inh,ALOX15B inhib
CCOC(=O)NCC(C#CCN(CC)CC)N(CC)CC (configuration not stated),-1%,7,-93*,6%
CCC(C)(C)n1nnnc1C(c1ccc2ncccc2c1)N1CCN(c2nc3ccccc3s2)CC1 (configuration not stated),-3%,4[1.84 µM],-86*,6%[11.4 µM]
COc1cc(NS(=O)(=O)c2ccc(NC(=O)c3ccco3)cc2)nc(OC)n1,6%,0,-82*,3%
O=[N+]([O-])c1cc(C(F)(F)F)ccc1NCCNC(=S)Nc1ccc(Cl)cc1,?,5,-13,32µM*
N#CCSc1nnc(COc2cccc3ccccc23)n1-c1ccccc1,-9%,-3,-24,-14%
CCCOc1cccc(OCCSc2nc(C)cc(=O)[nH]2)c1,-3%,7,-86*,-3%
N=C(N)c1ccc(/C=C\c2ccc(C(=N)N)cc2)cc1,-3%[11.4 µM],·,·,33%[11.4 µM]
COC(=O)c1c(NC(=O)c2cccnc2)sc(C(=O)N(C)C)c1C,2%,·,-13,·
COCCOC(=O)c1[nH]c2c(c1C)C(=O)CC(c1ccccc1)C2 (configuration not stated),0%,-7,-100*,·
CCOc1ccc(NC(=O)c2ccccc2CO)cc1,-2%,5,9,-1%
CCCCCCCCC(=O)Nc1cc(C)ccc1OC,-1%,3,-100*,·
CCN(CC)S(=O)(=O)c1ccc(N=Nc2c(C)[nH]n(C(N)=S)c2=O)cc1,-20%,9,37,·
CCOc1cc(/C=N/NC(=O)c2cc(-c3cccc(OC)c3)n[nH]2)ccc1O,-8%,·,·,·
Cc1c(C)n(C)c2ccc(C(=O)NCc3cccs3)cc12,0%,14,-119*,·
